Values without a mark were called inactive. Records with an inconclusive call do not appear. Entries that show only a call come without a potency. Active and inactive are the calls of the source. Calls come from the whole dose curve; as a rule, active = well fitted curve in the direction sought with a large enough effect in the repeat runs; inconclusive = weak or mixed curves; inactive = no such curve, though single readings can be large; an effect the other way counts as inactive or inconclusive.
Key:
[1] = qHTS RealTime-Glo MT Cell Viability Assay in HEK293 cells - 16 hour (AID 1224872); note: nearly all actives have a fitted effect of over 50% in size; note: potency is the fitted concentration of half-maximal effect
Method in brief: (§1)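 HEK293 cells were seeded at 600 cells/well together with NanoLuc luciferase and cell-permeant prosubstrate, preincubated 5 h at 37 C/5% CO2, then given compound in DMSO by pintool. Luminescence from viable-cell prosubstrate reduction was read repeatedly over 40 h.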

[2] = qHTS RealTime-Glo MT Cell Viability Assay in HepG2 cells - 8 hour (AID 1224873); note: nearly all actives have a fitted effect of over 55% in size
Method in brief: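 Real-time viability: cells seeded at 600 per well together with NanoLuc and cell-permeant prosubstrate, compounds added after 5 h incubation. Luminescence tracked at 0, 8, 16, 24, 32 and 40 h of exposure.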

[3] = qHTS RealTime-Glo MT Cell Viability Assay in HEK293 cells - 40 hour (AID 1224874); conditions: RealTime-Glo luminescence; max response: active compounds read low; note: nearly all actives have a fitted effect of over 50% in size; note: potency is the fitted concentration of half-maximal effect
Method in brief: (§2)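 Tox21 screen in HEK293 using RealTime-Glo MT chemistry, with cells and reagent co-dispensed. Luminescence proportional to viable cell number was captured at intervals during 40 h compound exposure at 37 C.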

[4] = A CellTox Green Cytotoxicity Assay to monitor cytotoxicity in HEK293 cells - 24 hour (AID 1224875); note: nearly all actives have a fitted effect of over 45% in size; note: potency is the fitted concentration of half-maximal effect
Method in brief: (§3)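 Seeding of HEK293 cells together with cytotoxicity dye preceded a 5 h incubation at 37 C/5% CO2. Test compounds in DMSO were then added and fluorescence monitored across 40 h.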

[5] = A CellTox Green Cytotoxicity Assay to monitor cytotoxicity in HepG2 cells - 16 hour (AID 1224876); note: nearly all actives have a fitted effect of over 45% in size; note: potency is the fitted concentration of half-maximal effect
Method in brief: (§4)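 Nonlytic assay: viable cells exclude the dye, so fluorescence scales with cell death. HepG2 at 600 cells/well, compounds added after 5 h, signal read across 40 h.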

[6] = qHTS RealTime-Glo MT Cell Viability Assay in HEK293 cells - 0 hour (AID 1224880); note: top concentration of the series differs between compounds; nearly all actives have a fitted effect of over 45% in size
Method in brief: as §2

[7] = A CellTox Green Cytotoxicity Assay to monitor cytotoxicity in HEK293 cells - 32 hour (AID 1224881); note: nearly all actives have a fitted effect of over 40% in size; note: potency is the fitted concentration of half-maximal effect
Method in brief: as §3

[8] = A CellTox Green Cytotoxicity Assay to monitor cytotoxicity in HepG2 cells - 0 hour (AID 1224882); note: nearly all actives have a fitted effect of over 35% in size; note: potency is the fitted concentration of half-maximal effect
Method in brief: as §4

[9] = A CellTox Green Cytotoxicity Assay to monitor cytotoxicity in HEK293 cells - 8 hour (AID 1224884); note: nearly all actives have a fitted effect of over 35% in size; note: potency is the fitted concentration of half-maximal effect
Method in brief: as §3

[10] = qHTS RealTime-Glo MT Cell Viability Assay in HepG2 cells - 16 hour (AID 1224885); note: nearly all actives have a fitted effect of over 50% in size
Method in brief: (§5)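 HepG2 cells were seeded at 600 cells/well together with NanoLuc luciferase and a cell-permeant prosubstrate, preincubated 5 h at 37 C/5% CO2, then pin-dosed with compounds in DMSO. Nonlytic luminescence from viable cells was read at each time point.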

[11] = qHTS RealTime-Glo MT Cell Viability Assay in HEK293 cells - 24 hour (AID 1224886); note: nearly all actives have a fitted effect of over 50% in size; note: potency is the fitted concentration of half-maximal effect
Method in brief: as §1

[12] = qHTS RealTime-Glo MT Cell Viability Assay in HEK293 cells - 8 hour (AID 1224887); note: nearly all actives have a fitted effect of over 50% in size; note: potency is the fitted concentration of half-maximal effect
Method in brief: as §2

[13] = A CellTox Green Cytotoxicity Assay to monitor cytotoxicity in HEK293 cells - 16 hour (AID 1224888); note: nearly all actives have a fitted effect of over 35% in size; note: potency is the fitted concentration of half-maximal effect
Method in brief: as §3

[14] = qHTS RealTime-Glo MT Cell Viability Assay in HepG2 cells - 0 hour (AID 1224889); note: nearly all actives have a fitted effect of over 50% in size
Method in brief: as §5

[15] = A CellTox Green Cytotoxicity Assay to monitor cytotoxicity in HepG2 cells - 8 hour (AID 1224890); note: nearly all actives have a fitted effect of over 45% in size; note: potency is the fitted concentration of half-maximal effect
Method in brief: as §4

[16] = A CellTox Green Cytotoxicity Assay to monitor cytotoxicity in HepG2 cells - 24 hour (AID 1224878); note: nearly all actives have a fitted effect of over 45% in size; note: potency is the fitted concentration of half-maximal effect
Method in brief: as §4

[17] = A CellTox Green Cytotoxicity Assay to monitor cytotoxicity in HepG2 cells - 40 hour (AID 1224879); note: nearly all actives have a fitted effect of over 40% in size; note: potency is the fitted concentration of half-maximal effect
Method in brief: as §4

[18] = A CellTox Green Cytotoxicity Assay to monitor cytotoxicity in HepG2 cells - 32 hour (AID 1224883); note: nearly all actives have a fitted effect of over 50% in size; note: potency is the fitted concentration of half-maximal effect
Method in brief: as §4

[19] = qHTS RealTime-Glo MT Cell Viability Assay in HepG2 cells - 32 hour (AID 1224877); note: nearly all actives have a fitted effect of over 55% in size
Method in brief: as §5

## COc1cc(C(C)=O)ccc1OCCCN1CCC(c2noc3cc(F)ccc23)CC1
[1]
  Potency: 7.56 µM (active)
[2]
  Potency: inactive
[3]
  Potency: 10.7 µM (active)
[4]
  Potency: inactive
[5]
  Potency: inactive
[6]
  Potency: inactive
[7]
  Potency: inactive
[8]
  Potency: inactive
[9]
  Potency: inactive
[10]
  Potency: inactive
[11]
  Potency: 9.52 µM (active)
[12]
  Potency: 9.52 µM (active)
[13]
  Potency: inactive
[14]
  Potency: inactive
[15]
  Potency: inactive

## O=C1OC[C@H](Cc2cccc(O)c2)[C@H]1Cc1cccc(O)c1
[2]
  Potency: inactive
[3]
  max response: -19.7%
[4]
  Potency: inactive
[5]
  Potency: inactive
[16]
  Potency: inactive
[17]
  Potency: inactive
[6]
  Potency: inactive
[7]
  Potency: inactive
[8]
  Potency: inactive
[18]
  Potency: inactive
[9]
  Potency: inactive
[10]
  Potency: inactive
[11]
  Potency: inactive
[12]
  Potency: inactive
[13]
  Potency: inactive
[15]
  Potency: inactive

## CCCCC[C@H](O)/C=C/[C@H]1[C@H](O)CC(=O)[C@@H]1C/C=C\CCCC(=O)O
[1]
  Potency: inactive
[2]
  Potency: inactive
[3]
  max response: 19.7%
[4]
  Potency: inactive
[5]
  Potency: inactive
[16]
  Potency: inactive
[17]
  Potency: inactive
[6]
  Potency: inactive
[7]
  Potency: inactive
[8]
  Potency: inactive
[18]
  Potency: inactive
[9]
  Potency: inactive
[10]
  Potency: inactive
[11]
  Potency: inactive
[12]
  Potency: inactive
[13]
  Potency: inactive
[14]
  Potency: inactive
[15]
  Potency: inactive

## COc1cc(NS(=O)(=O)c2ccc(N)cc2)nc(C)n1
[1]
  Potency: inactive
[2]
  Potency: inactive
[3]
  max response: 9.67%
[4]
  Potency: inactive
[5]
  Potency: inactive
[16]
  Potency: inactive
[17]
  Potency: inactive
[6]
  Potency: inactive
[7]
  Potency: inactive
[8]
  Potency: inactive
[18]
  Potency: inactive
[9]
  Potency: inactive
[10]
  Potency: inactive
[11]
  Potency: inactive
[12]
  Potency: inactive
[13]
  Potency: inactive
[14]
  Potency: inactive
[15]
  Potency: inactive

## CC(=O)N[C@@H](Cc1ccc(O)cc1)C(=O)O
[1]
  Potency: inactive
[2]
  Potency: inactive
[3]
  max response: 8.17%
[4]
  Potency: inactive
[5]
  Potency: inactive
[16]
  Potency: inactive
[17]
  Potency: inactive
[6]
  Potency: inactive
[7]
  Potency: inactive
[8]
  Potency: inactive
[18]
  Potency: inactive
[9]
  Potency: inactive
[10]
  Potency: inactive
[11]
  Potency: inactive
[12]
  Potency: inactive
[13]
  Potency: inactive
[15]
  Potency: inactive

## Cc1ccc(N(CCO)CCO)cc1
[2]
  Potency: inactive
[3]
  max response: 0.166%
[4]
  Potency: inactive
[5]
  Potency: inactive
[19]
  Potency: inactive
[16]
  Potency: inactive
[17]
  Potency: inactive
[6]
  Potency: inactive
[7]
  Potency: inactive
[8]
  Potency: inactive
[18]
  Potency: inactive
[9]
  Potency: inactive
[10]
  Potency: inactive
[11]
  Potency: inactive
[12]
  Potency: inactive
[13]
  Potency: inactive
[14]
  Potency: inactive
[15]
  Potency: inactive

## O=C(/C=C/c1ccc([N+](=O)[O-])cc1)c1ccccc1
[1]
  Potency: 24.6 µM (active)
[2]
  Potency: inactive
[3]
  Potency: 24.6 µM (active)
[5]
  Potency: 21.9 µM (active)
[16]
  Potency: 21.9 µM (active)
[17]
  Potency: 21.9 µM (active)
[6]
  Potency: inactive
[7]
  Potency: 17.4 µM (active)
[8]
  Potency: inactive
[18]
  Potency: 21.9 µM (active)
[9]
  Potency: inactive
[10]
  Potency: inactive
[11]
  Potency: 31 µM (active)
[13]
  Potency: inactive
[14]
  Potency: inactive
[15]
  Potency: inactive

## CC(C)Cc1ccc(CC(=O)O)cc1
[2]
  Potency: inactive
[3]
  max response: 4.43%
[4]
  Potency: 10.7 µM (active)
[5]
  Potency: 19 µM (active)
[19]
  Potency: inactive
[16]
  Potency: 19 µM (active)
[17]
  Potency: 21.3 µM (active)
[6]
  Potency: inactive
[7]
  Potency: 10.7 µM (active)
[8]
  Potency: 19 µM (active)
[18]
  Potency: 19 µM (active)
[9]
  Potency: 9.52 µM (active)
[10]
  Potency: inactive
[12]
  Potency: inactive
[13]
  Potency: 9.52 µM (active)
[14]
  Potency: inactive
[15]
  Potency: 21.3 µM (active)

## COc1ccc(-c2cc(C(F)F)nn2-c2ccc(S(N)(=O)=O)cc2)cc1F
[2]
  Potency: inactive
[4]
  Potency: inactive
[5]
  Potency: inactive
[16]
  Potency: inactive
[17]
  Potency: inactive
[6]
  Potency: inactive
[7]
  Potency: inactive
[8]
  Potency: inactive
[18]
  Potency: inactive
[9]
  Potency: inactive
[10]
  Potency: inactive
[12]
  Potency: inactive
[13]
  Potency: inactive
[14]
  Potency: inactive

## Oc1ccc2c(c1)Cc1ccccc1-2
[2]
  Potency: inactive
[3]
  Potency: 19.5 µM (active)
[4]
  Potency: inactive
[19]
  Potency: inactive
[6]
  Potency: inactive
[7]
  Potency: inactive
[8]
  Potency: inactive
[10]
  Potency: inactive
[12]
  Potency: 21.9 µM (active)
[13]
  Potency: inactive
[14]
  Potency: inactive

## CC1C(C)(C)C2=C(C(=O)CCC2)C1(C)C (stereo not drawn)
[1]
  Potency: inactive
[2]
  Potency: inactive
[3]
  max response: -12.9%
[4]
  Potency: inactive
[19]
  Potency: inactive
[6]
  Potency: inactive
[8]
  Potency: inactive
[9]
  Potency: inactive
[10]
  Potency: inactive
[11]
  Potency: inactive
[12]
  Potency: inactive
[13]
  Potency: inactive
[14]
  Potency: inactive
[15]
  Potency: inactive

## O=P(O)(O)Oc1ccccc1
[1]
  Potency: inactive
[2]
  Potency: inactive
[3]
  max response: 12.9%
[4]
  Potency: inactive
[5]
  Potency: inactive
[16]
  Potency: inactive
[17]
  Potency: inactive
[6]
  Potency: inactive
[7]
  Potency: inactive
[8]
  Potency: inactive
[18]
  Potency: inactive
[9]
  Potency: inactive
[10]
  Potency: inactive
[11]
  Potency: inactive
[12]
  Potency: inactive
[13]
  Potency: inactive
[14]
  Potency: inactive
[15]
  Potency: inactive

## O=C(O)c1cccc(C[C@@H]2COc3ccc(OCc4nc5cc(F)ccc5s4)cc3[C@@H]2O)c1
[2]
  Potency: inactive
[3]
  max response: 4.74%
[4]
  Potency: inactive
[5]
  Potency: inactive
[19]
  Potency: inactive
[16]
  Potency: inactive
[17]
  Potency: inactive
[6]
  Potency: inactive
[7]
  Potency: inactive
[8]
  Potency: inactive
[18]
  Potency: inactive
[9]
  Potency: inactive
[10]
  Potency: inactive
[11]
  Potency: inactive
[12]
  Potency: inactive
[13]
  Potency: inactive
[15]
  Potency: inactive

## CC(C)COC(=O)c1ccc(O)cc1
[2]
  Potency: inactive
[5]
  Potency: inactive
[19]
  Potency: inactive
[6]
  Potency: inactive
[8]
  Potency: inactive
[9]
  Potency: inactive
[10]
  Potency: inactive
[14]
  Potency: inactive
[15]
  Potency: inactive

From PubChem BioAssay (Tox21)
